Results reported in PubChem BioAssay (EPA / NIEHS).
Inconclusive results are not listed. The source made the active and inactive calls. Rule for the calls: active = hit-call score of the fitted dose curve at least 0.9, where 1 is the maximum; inconclusive = response in the unintended direction; inactive = score below 0.9.

Read-out: xenobiotic metabolism (CYP1A1), CYP1A1 (gene 1543)
Experiment: CLD_CYP1A1_6hr: CellzDirect (CLD) Gene Expression Assay for xenobiotic metabolism (CYP1A1) at 6 hours (AID 2283661);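 for AC50: potency for transcript induction above DMSO vehicle baseline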
Method: CLD_6hr is a cell-based, multiplexed-readout assay that uses hepatocyte, a human liver primary cell, with measurements taken at 6 hours after chemical dosing in a 96-well plate.CLD_CYP1A1_6hr is one of 16 assay component(s) measured or calculated from the CLD_6hr assay. It is designed to make measurements of mRNA induction, a form of inducible reporter, as detected with chemiluminescence signals by Quantitative Nuclease Protection Assay (qNPA) technology.Data from the assay component CLD_CYP1A1_6hr was analyzed at the endpoint, CLD_CYP1A1_6hr, in the positive analysis fitting direction relative to DMSO as the negative control and baseline of activity. Using a type of inducible reporter, gain-of-signal activity can be used to understand changes in the reporter gene as they relate to the gene CYP1A1. Furthermore, this assay endpoint can be referred to as a primary readout. To generalize the intended target to other relatable targets, this assay endpoint is annotated to the cyp intended target family, where subfamily is xenobiotic metabolism.
Human hepatocyte cultures were treated daily for two consecutive days with fresh dosing solutions containing appropriate concentrations of the 320 ToxCast chemicals (chemical identities were blinded to CellzDirect and other ToxCast collaborators), vehicle control (0.2% DMSO), and positive control inducers as summarized in Table 1. Due to the large number of treatment groups and chemicals examined, the ToxCast chemicals were divided into two groups (spanning two independent cultures of hepatocytes from separate donor preparations (Hu778: ToxCast plates 1 and 2; Hu776: ToxCast plates 3 and 4). Each preparation of human hepatocyte cultures was treated with respective vehicle control, medium only control, set of six positive controls/reference chemicals for the five hepatic receptor pathways, and a subset of eight of the ToxCast chemicals (indoxacarb, pyrithiobac-sodium, norflurazon, cyhalofop-butyl, methomyl, thiram, acetochlor, and propiconazole). These replicate data, coupled with internal replicates designed within the blinded ToxCast chemical library, provided additional data to evaluate interindividual differences between hepatocyte preparations and their potential impact on chemical profiles.Cell morphology and integrity were evaluated using phase-contrast microscopy as an indicator of hepatocyte cell health (Tyson & Green, 1987). Cultures for each treatment group (i.e., media, vehicle [0.2% DMSO], positive control inducers [multiple concentrations], and the ToxCast chemicals [multiple concentrations]) were observed and cell morphology was assessed relative to vehicle control cultures at each harvest time point (0, 6, 24, or 48 h). […] Images were evaluated at the conclusion of the study to assess changes in cell integrity and account for the effects of chemical exposure on uncharacteristic changes in concentration-dependent gene expression profiles. The results from these determinations of apparent cytotoxicity were annotated (yes/no) alongside the corresponding qNPA data for reference.At the conclusion of each treatment period, hepatocyte cultures (96-well) were washed with 1 volume of HBSS, lysed by addition of 25 ul ArrayPlate lysis buffer (HTG, Tucson, AZ), and 70 ul/well of Denaturation Oil, denatured by incubation at 95C for 10 min, and frozen at approximately -70C until analysis by nuclease protection assay (qNPA) (Roberts et al., 2007). For qNPA analysis, cell lysates were thawed at 50C for approximately 30 min, qNPA probes were added, and samples were incubated at 95C for 10 min to begin the detection process by denaturing the target RNA, dissociating the duplexes and secondary structure hybridization. At the conclusion of the hybridization period, S1 nuclease reagent was added to each sample to digest all nonprotected nucleotides at 50C for 60-90 min. […]

SMILES | outcome | AC50
CCCN(CC)CC1COC2(CCC(C(C)(C)C)CC2)O1 (stereo not given) | inactive | 
CCOP(=O)(OCC)Oc1nc(Cl)c(Cl)cc1Cl |  | 3.92 µM (active)
CC(C)NC(=O)N1CC(=O)N(c2cc(Cl)cc(Cl)c2)C1=O |  | 8.11 µM (active)
Cc1cc(C)nc(Nc2ccccc2)n1 |  | 3.97 µM (active)
CC(C)=CC1C(C(=O)OCc2coc(Cc3ccccc3)c2)C1(C)C (stereo not given) | inactive | 
COP(=S)(OC)Oc1ccc([N+](=O)[O-])c(C)c1 |  | 1.22 µM (active)
CCNC(=O)NC(=O)C(C#N)=NOC | inactive | 
Clc1nc(Cl)nc(Nc2ccccc2Cl)n1 | inactive | 
CC1(C)C(C=C(Cl)Cl)C1C(=O)OC(C#N)c1cccc(Oc2ccccc2)c1 (stereo not given) |  | 2.78 µM (active)
CC1(C)CCC(=Cc2ccc(Cl)cc2)C1(O)Cn1cncn1 (stereo not given) |  | 0.00693 µM (active)
O=C(O)c1c(Cl)ccc2cc(Cl)cnc12 | inactive | 
Cn1c(-c2ccccc2)cc(-c2ccccc2)[n+]1C | inactive | 
CCOP(=S)(OCC)Oc1nc(Cl)n(C(C)C)n1 |  | 2.55 µM (active)
CS(=O)(=O)c1ccc(C(=O)C2C(=O)CCCC2=O)c([N+](=O)[O-])c1 | inactive | 
CCOc1nc(C(Cl)(Cl)Cl)ns1 |  | 8.85 µM (active)
CC(C)N1C(=O)c2ccccc2NS1(=O)=O | inactive | 
CCCCC(O)(Cn1cncn1)c1ccc(Cl)cc1Cl (stereo not given) |  | 0.532 µM (active)
CCC(C)n1c(=O)[nH]c(C)c(Br)c1=O (stereo not given) |  | 7.21 µM (active)
N#CN=C1SCCN1Cc1ccc(Cl)nc1 | inactive | 
CCCCOCN(C(=O)CCl)c1c(CC)cccc1CC |  | 5.21 µM (active)

SMILES | outcome | AC50
N#Cc1c[nH]cc1-c1cccc2c1OC(F)(F)O2 |  | 0.9 µM (active)
C=CCOC(=O)C(C)(C)OC(=O)c1cc(-n2c(=O)cc(C(F)(F)F)n(C)c2=O)ccc1Cl | inactive | 
COC(=O)c1c(C(F)F)nc(C(F)(F)F)c(C2=NCCS2)c1CC(C)C |  | 1.91 µM (active)
Cc1cnc(C2=NC(C)(C(C)C)C(=O)N2)c(C(=O)O)c1 (stereo not given) | inactive | 
Cc1c(COC(=O)[C@@H]2[C@H](/C=C(\Cl)C(F)(F)F)C2(C)C)cccc1-c1ccccc1 | inactive | 
CCSC(=O)N1CCCCCC1 | inactive | 
OC(c1ccc(Cl)cc1)(c1ccc(Cl)cc1)C(Cl)(Cl)Cl | inactive | 
COP(=O)(OC)O/C(C)=C/C(=O)N(C)C | inactive | 
CCCCC(C#N)(Cn1cncn1)c1ccc(Cl)cc1 (stereo not given) |  | 3.97 µM (active)
COc1ccc(-c2ccccc2)cc1NNC(=O)OC(C)C |  | 0.429 µM (active)
CNC(=O)Oc1cccc2ccccc12 |  | 4.68 µM (active)
COCC(C)N(C(=O)CCl)c1c(C)csc1C (stereo not given) | inactive | 
COCC(=O)N(c1c(C)cccc1C)C(C)C(=O)OC (stereo not given) |  | 20 µM (active)
Clc1cccc(C(Cl)(Cl)Cl)n1 |  | 20 µM (active)
CCN(CC)c1nc(C)cc(OP(=S)(OC)OC)n1 |  | 4.71 µM (active)
CC(C)Nc1nc(Cl)nc(NC(C)C)n1 |  | 4.73 µM (active)
O=P(O)(O)CCCl | inactive | 
CC(C)Oc1cccc(NC(=O)c2ccccc2C(F)(F)F)c1 |  | 3 µM (active)
CS(=O)(=O)c1cc(C(F)(F)F)ccc1C(=O)c1cnoc1C1CC1 | inactive | 
CNC(=O)N(C)c1nnc(C(C)(C)C)s1 |  | 0.00579 µM (active)
